Active and inactive are the calls of the source. Rule for the calls: active = hit-call score of the fitted dose curve at least 0.9, where 1 is the maximum; inactive = score below 0.9.

Read-out in the experiment: ABC Transporter (ABCC2), ABCC2 (gene 1244)
Nature of the experiment: LTEA_HepaRG_ABCC2: Life Technologies and Expression Analysis (LTEA) Assay for ABC Transporter (ABCC2) using HepaRG (AID 2283464). The note with it: mRNA level, 48 h; actives raise or lower the signal. Here is the method: LTEA_HepaRG is a cell based, multiplexed-readout assay that uses HepaRG, a human liver cell line, with measurements taken at 48 hours after chemical dosing on a 96-well plate.LTEA_HepaRG_ABCC2 is one of 102 assay component(s) measured in the LTEA HepaRG cell culture assay. It is a marker of Steatosis/NR mediated transport.Data from the assay component LTEA_HepaRG_ABCC2 was analyzed into 1 endpoint. This assay endpoint, LTEA_HepaRG_ABCC2, was analyzed with bidirectional fitting relative to DMSO as the negative control and baseline of activity. Using a type of inducible reporter, measures of mRNA induction for gain or loss-of-signal activity can be used to understand regulation of transcription factor activity. To generalize the intended target to other relatable targets, this assay endpoint is annotated to the transporter intended target family, where the subfamily is ABC transporter.
A total of 1060 chemcials from the ToxCast library were tested in eight-point concentration-response experiments. Cell culture and cytotoxicity assays were conducted at Thermo Fisher Scientific's Custom Services facility (Madison, WI). A single lot of human HepaRG cells (Thermo Fisher Scientific, Frederick, MD) was used for the cell culture experiments. 96-well format collagen type I coated plates of human HepaRG cells were prepared using established methods. Briefly, cryopreserved HepaRG cells were thawed, plated at a density of approximately 100,000 cells/well in HepaRG Thaw, Plate, and General Purpose media (HPRG770, Thermo Fisher Scientific), and incubated for 48 hours. 0.5% DMSO was selected as vehicle control to balance the requisite need of DMSO in HepaRG cultures to maintain differentiation (for example, baseline metabolism, proportions of hepatocytes vs. cholangiocytes), while enabling further hepatic receptor pathway activation (for example, PXR and CAR) in response to chemical exposure. 48 hours after plating, the culture medium was replaced with HepaRG Serum-Free Incudtion Media. Cells were exposed to each test chemical in duplicate and maintained in CO2 incubators for another 48 hours. Chemical plates were thawed to room temperature and 200x concentrations of treatment groups were prepared. 8-point conentration-reponse curves were made with the highest exposure at 100 uM, followed by half-log dilutions, all in 0.5% DMSO. Each test plate contained variouse controls, induction positive controls (1mM phenobarbital), cytotoxicity positive controls ([…] aflatoxin B1), vehicle controls (0.5% DMSO), and total lysis controls (0.5% DMSO). Cell morphology images were taken using an Essen IncuCyte FLR automated microscope, with six 96-well plates imaged in about 24 minutes. Images were captured and exported and JPEG files. Spent culture media was transfered to black-well plates for the LDH assay, and remaining media was sorted at -80 C for later use. Cells were treated with RLT buffer and frozen until shipped for gene expression analysis. Total RNA was isolated from the cell suspension in 75 uL of Buffer RLT (Qiagen, Germantown, MD 20874) by Quintiles/Expression Analysis (Durham, NC) using a custom isolation procedure. Total RNA from each plate well was transferred to a preamplification plate. Fluidigm's 96.96 Dynamic ArrayTM (Fluidigm, Amsterdam, the Netherlands) technology was used for gene expression analyses by quantitative reverse transcription polymerase chain reaction (qRT-PCR, performed by Quintiles/Expression Analysis, Durham, NC)89. Standard TaqManTM Assays (Applied Biosystems/ThermoFisher Scientific, Foster City, CA) were used to assess the expression of 93 genes selected based on their selectivity and sensitivity to important hepatic receptors known to be modulated by environmental chemicals; importance in human hepatocyte functionality; and hepatotoxicity. […]
On to `OCCN(CCO)CCO`, for which the outcome was inactive.

In the case of `CC(C)O.CC(C)O.OCCN(CCO)CCO.OCCN(CCO)CCO.[Ti]`, the result was inactive.

For the compound `O=C(N[C@H]1CN2CCC1CC2)c1ccc2c(c1)OCCO2`, the call was inactive.

Take `Clc1cccc(Cl)c1`: the call was inactive.

In the case of `Oc1cc(Cl)c(Cl)cc1Cl`, the compound was called inactive.

Regarding `CN(C)C(=S)S`, the outcome was inactive.

For the compound `CCCCCCCCCCCCc1cccc(S(=O)(=O)O)c1`, the AC50 was 45 µM (active).

Take `Clc1cccc(Cl)c1Cl`: the call was inactive.

As for `N#Cc1cccnc1`, the call was inactive.

Regarding `O=C(O)C1(c2ccc3c(c2)OC[C@H](Cc2ccc(-c4ccccc4)cc2)[C@H]3O)CCCC1`, the result was inactive.

As for `Cc1cc(C)cc(C)c1`, the call was inactive.

Consider `CC(C)(C)c1ccccc1O`, for which the outcome was inactive.

For the compound `Oc1c(Cl)cc(Cl)cc1Cl`, the result was inactive.

With `COc1ccccc1N`, the call was inactive.

As a reminder, the AC50 is the midpoint of the concentration-response curve, whichever way the signal moves.

The values above are taken from PubChem BioAssay (EPA / NIEHS).
